Results from PubChem BioAssay.
Inconclusive results are not listed. Activity calls are given as the source filed them.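 Rule for the calls, unless noted: active = inhibition above the screen-wide mean plus 3 SD, about 51%; inactive = the rest.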

How the values were obtained:
[1] = yeast TOR pathway RPL19A-GFP modulators, primary screen, cell-based, S. cerevisiae, multiplex flow cytometry (AID 1862; in the data active = percent of DMSO control GFP below about 86%;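 note: lower values mimic rapamycin by blocking the RPL19A rise seen in DMSO cells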); conditions: S. cerevisiae RPL19A-GFP strain, flow cytometry fluorescence, 3 h; at 10 µM; stronger effect = lower value
[2] = modulators of MEP2-GFP levels in yeast, primary screen, S. cerevisiae, multiplex flow cytometry (AID 1867;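 active = GFP response, as percent of the DMSO control, above the screen-wide mean plus 3 SD, about 139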;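 note: median GFP channel fluorescence of barcode-gated MEP2-GFP cells measured by flow cytometry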); conditions: S. cerevisiae MEP2-GFP strain, 3 h, at 10 µM, stronger effect = higher value, 100% means same as DMSO wells
[3] = modulators of CIT2-GFP expression in yeast, primary screen, S. cerevisiae, GFP fusion, multiplex flow cytometry (AID 1870;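 active = percent response above a set limit, the screen-wide mean plus 3 SD, cut at about 130% in these data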;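 note: barcoded CIT2-GFP strain pooled with four other GFP strains with rapamycin as positive control; median GFP fluorescence per well over plate mean of DMSO wells so 100% = DMSO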); conditions: 3 h, at 10 µM, stronger effect = higher value
[4] = modulators of LAP4-GFP expression in yeast, primary screen, S. cerevisiae, multiplex flow cytometry (AID 1873;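 active = GFP signal, as percent of the solvent control, above the screen mean plus 3 SD, about 149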); conditions: 3 h, at 10 µM, stronger effect = higher value
[5] = modulators of AGP1-GFP expression in yeast TOR pathway, primary screen, cell-based, multiplex flow cytometry, S. cerevisiae (AID 1887;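 active = GFP signal above the screen-wide mean plus 3 SD, that is over about 124.5% of the solvent control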;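 note: AGP1-GFP fusion strain of S. cerevisiae within a five-strain barcoded multiplex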); conditions: 3 h, at 10 µM, stronger effect = higher value
[6] = inhibitors of CD8+ T cell-vesicle binding, pilot screen, LFA-1/ICAM-1 modulator project, MLPCN validation set, flow cytometry (AID 2523;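 active = response below a set limit, under 55% cells CD8-positive and vesicle-bound, and CD8 cells' 90th-percentile brightness under 279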;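 for vesicle binding response: mean PE anti-B7-1 fluorescence of CD8+ cells relative to row control; 100% = QL9-loaded vesicles with DMSO vehicle in the same plate row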); conditions: 2C mouse CD8+ T cells, at 7 µM, stronger effect = lower value; double positive events: measured here: CD8+/vesicle+ event percentage
[7] = biological target: Integrin beta-1 (Homo sapiens) + Integrin alpha-4 (Homo sapiens) (UniProt P13612+P05556); test: inhibition of HUTS-21 binding to VLA-4, pilot screen, VLA-4 allosteric modulator project, U937 cells, HUTS-21 mAb, flow cytometry, validation set (AID 2674;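 active = inhibition above 50%, about 3 SD of the validation set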;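 note: antibody binding induced by the VLA-4 ligand LDV present at three times its Kd; 0% = LDV ligand with antibody and no compound and 100% = antibody without LDV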); conditions: HUTS-21 LIBS mAb binding, at 6.7 µM, stronger effect = higher value, binding induced by LDV ligand
Integrin beta-1 (Homo sapiens) + Integrin alpha-4 (Homo sapiens), sequence (P05556 whole entry, looked up): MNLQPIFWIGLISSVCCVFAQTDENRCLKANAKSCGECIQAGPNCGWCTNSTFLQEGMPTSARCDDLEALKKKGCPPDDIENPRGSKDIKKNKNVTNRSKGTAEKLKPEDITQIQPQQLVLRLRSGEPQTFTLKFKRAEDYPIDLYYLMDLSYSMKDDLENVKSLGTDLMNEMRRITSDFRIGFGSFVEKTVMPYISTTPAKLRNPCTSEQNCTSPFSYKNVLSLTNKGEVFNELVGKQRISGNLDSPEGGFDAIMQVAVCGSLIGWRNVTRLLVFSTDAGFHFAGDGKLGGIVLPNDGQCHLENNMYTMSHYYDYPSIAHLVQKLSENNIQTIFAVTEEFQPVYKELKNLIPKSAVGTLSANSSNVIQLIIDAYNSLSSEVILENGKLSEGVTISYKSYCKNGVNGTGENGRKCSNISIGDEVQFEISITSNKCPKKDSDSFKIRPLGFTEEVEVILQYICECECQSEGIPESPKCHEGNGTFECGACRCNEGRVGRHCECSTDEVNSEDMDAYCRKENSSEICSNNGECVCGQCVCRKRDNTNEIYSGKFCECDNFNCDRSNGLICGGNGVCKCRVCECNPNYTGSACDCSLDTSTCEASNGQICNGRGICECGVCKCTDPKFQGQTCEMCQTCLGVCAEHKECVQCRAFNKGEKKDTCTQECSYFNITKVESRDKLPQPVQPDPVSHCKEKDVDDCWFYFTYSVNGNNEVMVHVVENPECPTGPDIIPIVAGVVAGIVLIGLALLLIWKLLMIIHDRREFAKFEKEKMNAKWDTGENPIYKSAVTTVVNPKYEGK
Integrin beta-1 (Homo sapiens) + Integrin alpha-4 (Homo sapiens), sequence (P13612 whole entry, looked up): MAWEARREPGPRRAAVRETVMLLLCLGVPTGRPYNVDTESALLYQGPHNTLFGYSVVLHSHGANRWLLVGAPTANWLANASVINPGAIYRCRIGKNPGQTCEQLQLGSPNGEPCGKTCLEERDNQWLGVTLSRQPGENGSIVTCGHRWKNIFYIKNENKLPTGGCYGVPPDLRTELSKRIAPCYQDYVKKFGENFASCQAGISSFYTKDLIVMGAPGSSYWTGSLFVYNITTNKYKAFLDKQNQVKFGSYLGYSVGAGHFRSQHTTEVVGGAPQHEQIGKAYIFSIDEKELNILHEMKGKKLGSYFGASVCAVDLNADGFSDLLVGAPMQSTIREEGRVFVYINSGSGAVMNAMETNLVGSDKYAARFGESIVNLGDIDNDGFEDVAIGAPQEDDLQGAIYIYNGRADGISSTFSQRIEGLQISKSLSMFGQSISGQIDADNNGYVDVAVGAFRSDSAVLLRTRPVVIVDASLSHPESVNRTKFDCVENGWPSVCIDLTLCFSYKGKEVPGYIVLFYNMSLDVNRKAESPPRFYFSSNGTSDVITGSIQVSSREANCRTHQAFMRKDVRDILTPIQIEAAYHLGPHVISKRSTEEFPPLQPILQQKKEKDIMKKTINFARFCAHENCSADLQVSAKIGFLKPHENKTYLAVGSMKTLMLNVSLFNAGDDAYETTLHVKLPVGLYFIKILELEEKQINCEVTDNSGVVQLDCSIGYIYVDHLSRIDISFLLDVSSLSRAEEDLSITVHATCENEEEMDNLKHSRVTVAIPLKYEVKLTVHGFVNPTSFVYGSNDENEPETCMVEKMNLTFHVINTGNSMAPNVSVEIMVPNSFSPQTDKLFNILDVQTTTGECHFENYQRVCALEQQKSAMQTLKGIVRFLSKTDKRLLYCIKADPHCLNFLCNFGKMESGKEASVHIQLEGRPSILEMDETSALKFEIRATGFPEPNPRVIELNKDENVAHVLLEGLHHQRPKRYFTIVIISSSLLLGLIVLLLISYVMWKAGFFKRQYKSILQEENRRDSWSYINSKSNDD

[8] = superoxide lowering in aged yeast cells, pilot screen, validation compound set (AID 2706;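 active = superoxide response below 65% of plate, a cut near 3 SD across the whole screen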;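 note: yeast exposed to compound for one week at 30 degrees C before staining; 100% = mean of all compound wells on the same plate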); conditions: S. cerevisiae aging, superoxide DHE fluorescence; at 10 µM; stronger effect = lower value
[9] = biological target: Beta-adrenergic receptor kinase 1 (Homo sapiens) (UniProt P25098); test: GRK2 binders displacing RNA aptamer, biochemical, validation, human GRK2, bead flow cytometry (AID 488806;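 active = aptamer binding inhibition above 30%, about 3 SD of noise from non-fluorescent compounds; inactive = inhibition at or below 30%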); conditions: bead-bound GRK2, FAM-aptamer displacement, at 10 µM, stronger effect = higher value
Beta-adrenergic receptor kinase 1 (Homo sapiens), sequence (P25098 whole entry, looked up): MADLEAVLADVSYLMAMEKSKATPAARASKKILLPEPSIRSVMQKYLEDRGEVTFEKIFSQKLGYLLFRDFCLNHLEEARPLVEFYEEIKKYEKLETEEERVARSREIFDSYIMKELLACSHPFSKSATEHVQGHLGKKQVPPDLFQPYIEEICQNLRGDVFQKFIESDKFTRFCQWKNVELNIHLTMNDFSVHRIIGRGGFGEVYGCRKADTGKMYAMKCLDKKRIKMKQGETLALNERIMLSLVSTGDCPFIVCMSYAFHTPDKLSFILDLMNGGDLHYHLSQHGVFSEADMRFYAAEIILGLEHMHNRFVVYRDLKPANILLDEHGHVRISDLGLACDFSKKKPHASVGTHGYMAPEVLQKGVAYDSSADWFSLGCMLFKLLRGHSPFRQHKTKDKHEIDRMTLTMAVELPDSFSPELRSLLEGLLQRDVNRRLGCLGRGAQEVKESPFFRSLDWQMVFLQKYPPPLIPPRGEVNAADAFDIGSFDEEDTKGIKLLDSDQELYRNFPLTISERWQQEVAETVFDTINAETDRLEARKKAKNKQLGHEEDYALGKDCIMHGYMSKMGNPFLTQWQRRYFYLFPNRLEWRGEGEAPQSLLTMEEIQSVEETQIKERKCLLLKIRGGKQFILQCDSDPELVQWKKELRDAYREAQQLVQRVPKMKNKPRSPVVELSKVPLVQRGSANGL

[10] = biological target: Beta-2 adrenergic receptor (Homo sapiens) (UniProt P07550); test: beta2AR agonists driving receptor internalization, pilot screen, cell-based, FAP fluorogen, flow cytometry, validation set (AID 504459;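 active = percent response above 42, roughly 3 SD of non-fluorescent test compounds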;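 note: agonist-driven loss of surface beta2AR via internalization measured by FAP dye flow cytometry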); conditions: Am2.2-beta2AR cells, FAP surface receptor flow cytometry; at 10 µM; stronger effect = higher value
Beta-2 adrenergic receptor (Homo sapiens), sequence (P07550 whole entry, looked up): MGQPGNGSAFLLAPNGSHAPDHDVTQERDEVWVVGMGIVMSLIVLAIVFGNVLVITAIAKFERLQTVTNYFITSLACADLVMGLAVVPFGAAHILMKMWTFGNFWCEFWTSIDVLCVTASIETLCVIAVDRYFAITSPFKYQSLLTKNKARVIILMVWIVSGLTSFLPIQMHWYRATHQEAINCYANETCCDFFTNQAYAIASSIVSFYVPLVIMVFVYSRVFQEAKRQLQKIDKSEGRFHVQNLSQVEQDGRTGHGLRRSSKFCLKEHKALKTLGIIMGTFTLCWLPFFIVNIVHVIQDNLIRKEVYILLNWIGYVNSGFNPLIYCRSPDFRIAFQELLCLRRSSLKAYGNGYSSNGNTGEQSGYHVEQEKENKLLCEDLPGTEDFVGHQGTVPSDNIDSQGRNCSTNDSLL

[11] = biological target: AP-2 complex subunit beta (Homo sapiens) (UniProt P63010); test: inhibitors of arrestin peptide binding to AP2, pilot screen, biochemical, validation set, GST-AP2 beads, flow cytometry (AID 504541;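 active = inhibition above 54%, about 3 SD of non-fluorescent compounds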;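 note: AP2 carries R879A mutation and is captured from E. coli lysate; bead-bound FITC arrestin peptide fluorescence measuring arrestin peptide binding to AP2; 0% = DMSO wells and 100% = excess unlabeled arrestin peptide control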); conditions: FITC arrestin peptide, at 10 µM, stronger effect = higher value, AP2 beta2 appendage fragment, R879A mutant
AP-2 complex subunit beta (Homo sapiens), sequence (P63010 whole entry, looked up, the tested form may be a part, one chain of several): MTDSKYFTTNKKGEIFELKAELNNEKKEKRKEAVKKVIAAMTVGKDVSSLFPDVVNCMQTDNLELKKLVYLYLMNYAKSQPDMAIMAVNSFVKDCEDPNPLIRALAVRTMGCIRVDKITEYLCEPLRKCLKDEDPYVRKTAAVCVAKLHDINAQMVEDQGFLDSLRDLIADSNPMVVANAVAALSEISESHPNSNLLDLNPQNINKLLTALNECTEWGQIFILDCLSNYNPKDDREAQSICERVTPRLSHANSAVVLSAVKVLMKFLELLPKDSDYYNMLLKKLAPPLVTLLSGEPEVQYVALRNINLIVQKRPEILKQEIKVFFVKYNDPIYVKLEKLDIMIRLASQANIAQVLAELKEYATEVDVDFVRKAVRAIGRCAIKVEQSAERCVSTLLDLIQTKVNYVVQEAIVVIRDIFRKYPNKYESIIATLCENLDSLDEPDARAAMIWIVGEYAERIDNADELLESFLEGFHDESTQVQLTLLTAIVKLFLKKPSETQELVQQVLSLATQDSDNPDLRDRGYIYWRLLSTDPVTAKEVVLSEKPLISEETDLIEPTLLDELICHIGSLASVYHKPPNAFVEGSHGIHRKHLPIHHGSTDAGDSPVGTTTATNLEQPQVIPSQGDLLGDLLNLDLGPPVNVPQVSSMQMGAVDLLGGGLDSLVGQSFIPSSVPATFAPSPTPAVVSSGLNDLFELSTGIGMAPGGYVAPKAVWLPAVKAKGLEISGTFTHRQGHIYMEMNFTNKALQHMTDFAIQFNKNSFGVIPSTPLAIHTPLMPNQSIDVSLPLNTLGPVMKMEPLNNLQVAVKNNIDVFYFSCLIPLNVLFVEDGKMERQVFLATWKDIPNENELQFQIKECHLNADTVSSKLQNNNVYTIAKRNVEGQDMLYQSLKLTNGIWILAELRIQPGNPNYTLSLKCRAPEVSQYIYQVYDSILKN

[12] = yeast V-ATPase proton transport modulators, S. cerevisiae, pHLuorin, HTS validation (AID 504600; in the data active = response above about 15%;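 note: plate controls were DMSO for no effect and reference compound for full effect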); conditions: S. cerevisiae pHLuorin cytosolic pH, at 10 µM, stronger effect = higher value
[13] = test system: anti-desmoglein-3 scFv antibody binding to human DSG3; test: inhibitors of anti-DSG3 scFv binding to DSG3, pilot screen, biochemical, validation compound set, bead-based, flow cytometry (AID 588368;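 active = binding below the plate cutoff, the plate median minus 3 SD, with a reading above zero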;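 note: signal is the median channel fluorescence of bead-bound GFP antibody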); conditions: Protein G beads, DSG3-Fc, scFv-GFP binding, at 10 µM, stronger effect = lower value
[14] = inhibitors of fungal efflux pumps CDR1, CDR2, MDR1, pilot screen, validation compound set, multiplex, phenotypic (AID 588506;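 active = efflux inhibition above 0.42, the validation set average plus 4 SD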;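 note: Nile Red retained in cells so higher fluorescence means more efflux inhibition; 0 = negative control wells and 1 = enniatin B 25 µM full block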); conditions: S. cerevisiae pump-expressing triplex, Nile Red efflux flow cytometry; at 10 µM; stronger effect = higher value; the pumps come from Candida albicans
[15] = biological target: ATP-binding cassette sub-family B member 6 (Homo sapiens) (UniProt Q9NP58); test: ABCB6 transporter inhibitors, pilot screen, K562-ABCB6 cells, flow cytometry, validation set (AID 588550); conditions: K562-ABCB6 porphyrin accumulation, 1 h, at 10 µM, stronger effect = higher value;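 note: 0% = DMSO wells and 100% = benzethonium chloride 70 µM positive control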
ATP-binding cassette sub-family B member 6 (Homo sapiens), sequence (Q9NP58 whole entry, looked up): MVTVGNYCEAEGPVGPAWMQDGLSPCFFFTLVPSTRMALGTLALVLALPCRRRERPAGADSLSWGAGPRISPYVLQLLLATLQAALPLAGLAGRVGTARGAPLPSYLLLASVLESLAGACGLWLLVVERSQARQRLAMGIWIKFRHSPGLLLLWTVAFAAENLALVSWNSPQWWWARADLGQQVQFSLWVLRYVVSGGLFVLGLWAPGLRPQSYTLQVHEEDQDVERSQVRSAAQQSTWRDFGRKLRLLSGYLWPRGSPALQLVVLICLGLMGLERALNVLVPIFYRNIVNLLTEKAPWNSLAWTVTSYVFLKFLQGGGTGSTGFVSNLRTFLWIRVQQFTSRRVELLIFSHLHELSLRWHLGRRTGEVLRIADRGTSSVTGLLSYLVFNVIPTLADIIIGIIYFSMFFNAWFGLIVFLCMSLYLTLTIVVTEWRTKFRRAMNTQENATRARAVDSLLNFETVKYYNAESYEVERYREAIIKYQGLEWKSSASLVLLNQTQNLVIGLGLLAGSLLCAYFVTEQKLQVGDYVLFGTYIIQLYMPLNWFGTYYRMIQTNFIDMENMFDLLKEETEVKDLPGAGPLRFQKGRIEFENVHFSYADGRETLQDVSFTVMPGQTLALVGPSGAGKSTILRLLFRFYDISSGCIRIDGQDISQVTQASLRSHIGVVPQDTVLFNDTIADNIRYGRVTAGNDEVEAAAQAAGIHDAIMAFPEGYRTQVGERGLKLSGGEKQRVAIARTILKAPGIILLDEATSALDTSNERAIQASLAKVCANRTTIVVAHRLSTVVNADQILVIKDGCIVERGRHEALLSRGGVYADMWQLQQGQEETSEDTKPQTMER

[16] = promoters of myeloid differentiation in arrested cells, primary screen, cell-based, GFP/MAC1 double positive, flow cytometry, validation set (AID 588685;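 active = differentiation response of at least 50%, scaled between solvent and reference control, from cells with both markers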;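 note: compound exposure lasts four days before antibody staining and flow analysis; 0% = DMSO wells and 100% = 5 µM fulvestrant positive control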); conditions: ER-HoxA9 marrow cells, stronger effect = higher value, normalized: vehicle 0, fulvestrant 100

Row | SMILES | percent of DMSO control GFP [1] | GFP response vs DMSO [2] | percent response of DMSO control [3] | GFP response vs DMSO [4] | GFP response, % of DMSO [5] | double positive events [6] | vesicle binding response [6] | inhibition [7] | superoxide response (% of plate) [8] | aptamer binding inhibition [9] | response [10] | inhibition [11] | response [12] | binding (% of control) [13] | efflux inhibition (fraction of control) [14] | inhibition [15] | differentiation response [16]
1 | CO[C@@]1(NC(=O)Cc2cccs2)C(=O)N2C(C(=O)O)=C(COC(N)=O)CS[C@@H]21 | 91.5% (inactive) | 130% (inactive) | 111% (inactive) | 83.6% (inactive) | 119% (inactive) | 64.1% | 191% (inactive) | -18.8% (inactive) | 112% (inactive) | 9% (inactive) | -3.96% (inactive) | 1.97% (inactive) | -0.45% (inactive) | 93.6% (inactive) | 0.16 (inactive) | 14% (inactive) | -7.37% (inactive)
2 | CN(C)[C@@H]1C(=O)C(C(N)=O)=C(O)[C@@]2(O)C(=O)C3=C(O)c4c(O)ccc(Cl)c4[C@@H](O)[C@H]3C[C@@H]12 | 104% (inactive) | 105% (inactive) | 98.3% (inactive) | 104% (inactive) | 109% (inactive) | 59.2% | 122% (inactive) | -7.93% (inactive) | 96% (inactive) | 10% (inactive) | -15.7% (inactive) | 10.7% (inactive) | -7.23% (inactive) | 101% (inactive) | -0.17 (inactive) | -10% (inactive) | 8.8% (inactive)
3 | Cc1nnc(NS(=O)(=O)c2ccc(N)cc2)s1 | 92.4% (inactive) | 126% (inactive) | 92.6% (inactive) | 83.6% (inactive) | 92.8% (inactive) | 61.7% | 123% (inactive) | 19.1% (inactive) | 102% (inactive) | 8% (inactive) | 2.41% (inactive) | 2.68% (inactive) | 0.26% (inactive) | 100% (inactive) | -0.24 (inactive) | 14% (inactive) | 0% (inactive)
4 | NC(=O)c1ccccc1O | 103% (inactive) | 108% (inactive) | 92.8% (inactive) | 95.8% (inactive) | 97.4% (inactive) | 64.5% | 199% (inactive) | 11.1% (inactive) | 95.9% (inactive) | -1% (inactive) | 6.88% (inactive) | 33.5% (inactive) | -2.79% (inactive) | 100% (inactive) | 1.03 (active) | 3% (inactive) | 10.3% (inactive)
5 | COc1ccc(NC(=O)CC2C(=O)N(C)C(=S)N2Cc2ccncc2)cc1 (stereo not drawn) | 88% (inactive) | 123% (inactive) | 97.9% (inactive) | 75.4% (inactive) | 88.2% (inactive) | 54.8% | 194% (inactive) | 5.49% (inactive) | 105% (inactive) | 0% (inactive) | -1.13% (inactive) | 0.05% (inactive) | -1.16% (inactive) | 100% (inactive) | 0.01 (inactive) | 8% (inactive) | 1.64% (inactive)
6 | COCCCN1C(=O)/C(=C\c2cccs2)C(C(=O)OC)=C1C | 99.9% (inactive) | 106% (inactive) | 92.9% (inactive) | 120% (inactive) | 99.4% (inactive) | 57.8% | 4220% (inactive) | 6.4% (inactive) | 113% (inactive) | 2% (inactive) | -6.32% (inactive) | -12% (inactive) | 10.8% (inactive) | 102% (inactive) | -0.06 (inactive) | 5% (inactive) | -20% (inactive)
7 | OCCOCCN1CCN(C(c2ccccc2)c2ccc(Cl)cc2)CC1 (stereo not drawn) | 90.4% (inactive) | 114% (inactive) | 95.2% (inactive) | 77% (inactive) | 93.8% (inactive) | 66.8% | 218% (inactive) | -0.33% (inactive) | 95% (inactive) | 1% (inactive) | 3.36% (inactive) | 0.96% (inactive) | 1.14% (inactive) | 110% (inactive) | -0.38 (inactive) | 12% (inactive) | -1.64% (inactive)
8 | NC(N)=NC(=O)Cc1c(Cl)cccc1Cl | 103% (inactive) | 110% (inactive) | 97.8% (inactive) | 99.9% (inactive) | 101% (inactive) | 64.6% | 197% (inactive) | -4.6% (inactive) | 109% (inactive) | -1% (inactive) | -1.1% (inactive) | 18% (inactive) | -2.92% (inactive) | 98.2% (inactive) | -0.01 (inactive) | 18% (inactive) | -2.69% (inactive)
9 | Cc1nonc1CN(C)C(=O)c1ccc(OC2CCN(Cc3ccccn3)CC2)cc1 | 107% (inactive) | 97.2% (inactive) | 113% (inactive) | 83.5% (inactive) | 102% (inactive) | 61.2% | 249% (inactive) | 19.3% (inactive) | 95.8% (inactive) | 0% (inactive) | -11.2% (inactive) | -5.72% (inactive) | 2.07% (inactive) | 97.6% (inactive) | 0.14 (inactive) | 13% (inactive) | 6.11% (inactive)
